From publication PMC5540273 (PLoS ONE, 2017)

Key:
Settings in all cases: concentration: 1 μM, replicates: in singlicate; n = 1
FLT1 = system: FLT1
FLT3-autoinhibited = system: FLT3-autoinhibited
FLT3 = system: FLT3
FLT4 = system: FLT4
FRK = system: FRK
FYN = system: FYN
GAK = system: GAK
GCN2(Kin.Dom.2,S808G) = system: T1, GCN2(Kin.Dom.2,S808G)
T1 construct: gene EIF2AK4

GRK1 = system: GRK1
GRK2 = system: T2, GRK2
T2 construct: gene ADRBK1

GRK3 = system: T3, GRK3
T3 construct: gene ADRBK2

GRK4 = system: GRK4
GRK7 = system: GRK7
GSK3A = system: GSK3A
GSK3B = system: GSK3B
HASPIN = system: T4, HASPIN
T4 construct: gene GSG2

HCK = system: HCK
HIPK1 = system: HIPK1
HIPK2 = system: HIPK2
HIPK3 = system: HIPK3
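Also: KINOMEscan kinase panel screen.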

| SMILES | %Inh (FLT1) [%] | %Inh (FLT3-autoinhibited) [%] | %Inh (FLT3) [%] | %Inh (FLT4) [%] | %Inh (FRK) [%] | %Inh (FYN) [%] | %Inh (GAK) [%] | %Inh (GCN2(Kin.Dom.2,S808G)) [%] | %Inh (GRK1) [%] | %Inh (GRK2) [%] | %Inh (GRK3) [%] | %Inh (GRK4) [%] | %Inh (GRK7) [%] | %Inh (GSK3A) [%] | %Inh (GSK3B) [%] | %Inh (HASPIN) [%] | %Inh (HCK) [%] | %Inh (HIPK1) [%] | %Inh (HIPK2) [%] | %Inh (HIPK3) [%] |
| --- | --- | --- | --- | --- | --- | --- | --- | --- | --- | --- | --- | --- | --- | --- | --- | --- | --- | --- | --- | --- |
| CNc1cc(-c2ccc3c(N)n[nH]c3c2)nc(N)n1 [GSK2224810] | 15 | 16 | 0 | 2 | 7 | 20 | 9 | 0 | 6 | 0 | 10 | 0 | 0 | 6 | 0 | 61 | 0 | 14 | 0 | 18 |
| COc1cc2ncnc(Nc3cccc(Br)c3)c2cc1OC.Cl [GI230329] | 21 | 0 | 0 | 0 | 15 | 16 | 87 | 0 | 0 | 36 | 26 | 0 | 0 | 0 | 0 | 20 | 24 | 0 | 0 | 0 |
| CC[C@@H]1CO[C@H](C(=O)Nc2ccccc2)CN1c1cc(-c2ccc3c(N)n[nH]c3c2)nc(NC)n1 [GSK2376236] | 28 | 0 | 0 | 20 | 0 | 39 | 26 | 0 | 0 | 0 | 0 | 0 | 0 | 12 | 17 | 0 | 0 | 9 | 0 | 4 |
| COc1ccc(-c2coc3ccc(-c4nnc(C)o4)cc23)cc1 | 0 | 0 | 0 | 0 | 0 | 2 | 0 | 0 | 12 | 0 | 0 | 0 | 0 | 11 | 0 | 18 | 0 | 37 | 0 | 0 |
| COc1ccc(Nc2nccc(N3CCC(NC(=O)C(C)c4ccc(Cl)cc4)CC3)n2)cc1 (centres unmarked) [GSK1379812] | 26 | 0 | 0 | 2 | 0 | 12 | 1 | 0 | 0 | 0 | 8 | 0 | 0 | 16 | 8 | 0 | 0 | 0 | 0 | 15 |
| COc1ccc(CSc2nnc(-c3ccc4nccn4c3)o2)cc1C(F)(F)F | 35 | 25 | 15 | 9 | 0 | 0 | 6 | 0 | 5 | 0 | 37 | 0 | 15 | 93.8 | 93.8 | 32 | 0 | 31 | 20 | 5 |
| COc1ccc(Nc2nccc(NCCNC(=O)Nc3cc(C)ccc3C)n2)cc1 [GSK1379899] | 29 | 2 | 0 | 8 | 0 | 0 | 0 | 4 | 0 | 0 | 0 | 12 | 0 | 0 | 0 | 0 | 78 | 0 | 0 | 0 |
| CCn1c(-c2ccccc2)nc2cnccc21 [SB-733416] | 53 | 0 | 0 | 27 | 27 | 14 | 0 | 0 | 6 | 0 | 70 | 29 | 0 | 0 | 25 | 0 | 17 | 0 | 0 | 10 |
| Fc1ccc(-c2nc3n(c2-c2ccncc2)CCS3)cc1 [GI98581] | 35 | 0 | 0 | 12 | 14 | 22 | 53 | 3 | 0 | 0 | 21 | 0 | 0 | 14 | 19 | 13 | 0 | 0 | 0 | 0 |
| Nc1cccc(-c2ccc3c(N)n[nH]c3c2)n1 [GSK2192730] | 0 | 13 | 0 | 0 | 0 | 29 | 17 | 0 | 21 | 0 | 0 | 13 | 19 | 19 | 26 | 39 | 0 | 23 | 0 | 25 |
